Data from PubChem BioAssay (NCATS).
Results filed as inconclusive are left out. A number with no mark means an inactive call. The call rests on the fitted dose curve; in most records, active means well fitted inhibition curve with a large enough effect; inconclusive means small, poorly fitted or top-dose-only effect; inactive means flat fitted curve, though single readings scatter.

assay: qHTS to identify inhibitors of the type 1 interferon - major histocompatibility complex class I in skeletal muscle: primary screen against the NCATS Pharmaceutical Collection (AID 1347407); conditions: human skeletal muscle cells, IFN-b-induced MHC-I HiBiT luminescence, 24 h; series mostly up to 45.9 µM; activity change, negative = inhibition: at the top concentration;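 further: luminescence of HiBiT knocked into endogenous HLA-B as interferon-induced MHC class I level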
In short: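 Cells were seeded with 4 ng/ml IFN-beta, incubated 1 h, then dosed with compounds over eight 1:5 steps up to 46 uM final. After 24 h at 37 C, HiBiT lytic reagent was added and luminescence read after 10 min lysis in the dark.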
On the % scale 0 is the no-effect control and ±100 the full control effect.

Compared with `Oc1ccc(C(O)CNCCCCCCNCC(O)c2ccc(O)c(O)c2)cc1O` (centres undefined), `OCc1cc(C(O)CNCCCCCCOCCCCc2ccccc2)ccc1O` (centres undefined) is lower in “activity change, negative = inhibition” value: 3.74% for the first, -28.6% for the second.

Going from `O=C(O)c1ccccn1` to `NC(=O)NNc1ccccc1`, the “activity change, negative = inhibition” value falls from 5.05% to -3.01%.

Going from `CCN(CC)CCNC(C(=O)OCCC(C)C)c1ccccc1` (centres undefined) to `CCCCC(CC)COC(=O)c1ccccc1O` (centres undefined), the “activity change, negative = inhibition” value rises from -13% to 1.43%.

Compared with `COc1ccc2cc1Oc1cc3c(cc1OC)CC[N+](C)(C)[C@H]3Cc1ccc(cc1)Oc1c(OC)c(OC)cc3c1[C@@H](C2)[N+](C)(C)CC3`, `COc1cc(C(=O)N2CCOCC2)cc(OC)c1OC` is lower in “activity change, negative = inhibition” value: 4.91% for the first, -13.8% for the second.

Compared with `Cc1cc(CC(=O)O)n(C)c1C(=O)c1ccc(Cl)cc1`, `O=C(O)Cc1sc(-c2ccccc2)nc1-c1ccc(Cl)cc1` is lower in “activity change, negative = inhibition” value: 3.89% for the first, -4.47% for the second.

Going from `NC(=O)c1ncn([C@@H]2O[C@H](CO)[C@@H](O)[C@H]2O)c1N` to `C=CCn1c(=O)n([C@@H]2O[C@H](CO)[C@@H](O)[C@H]2O)c2nc(N)[nH]c(=O)c21`, the “activity change, negative = inhibition” value falls from 2.57% to 2.35%.

Going from `NS(=O)(=O)c1cc2c(cc1Cl)NC(CSCc1ccccc1)=NS2(=O)=O` to `c1ccc2c(CC3=NCCN3)cccc2c1`, the “activity change, negative = inhibition” value falls from 1.93% to -5.16%.

First: CC1(C)CO[C@@H](CC(=O)O)CN1
Second: CC1(C)Oc2ccc(C#N)cc2[C@@H](N2CCCC2=O)[C@@H]1O
The “activity change, negative = inhibition” value of the first is higher: -3% for the first, -8.89% for the second.

Compared with `CC(=O)Nc1ccc(/C=N/NC(N)=S)cc1`, `CC(=O)NC(Cc1ccccc1)C(=O)O` (centres undefined) is higher in “activity change, negative = inhibition” value: -16.6% for the first, -5.39% for the second.

Compared with `CC(=O)CCC(=O)O`, `CC(C)(C)C(=O)NCCCC(=O)O` is lower in “activity change, negative = inhibition” value: 1.44% for the first, -1.85% for the second.

First: CCCCC/C(C=O)=C\c1ccccc1
Second: CC(O)COc1ccccc1 (centres undefined)
The “activity change, negative = inhibition” value of the first is higher: -4.97% for the first, -6.42% for the second.

Compared with `O=C1O[C@H]([C@@H](O)CO)C(O)=C1O`, `O=C(O)c1ccccc1-c1ccc(C(F)(F)F)cc1` is lower in “activity change, negative = inhibition” value: -1.45% for the first, -12.1% for the second.

First: COc1cc2[nH]c(=O)[nH]c(=O)c2cc1OC
Second: CCn1cc(C(=O)O)c(=O)c2cnc(N3CCNCC3)nc21
The “activity change, negative = inhibition” value of the first is lower: -9.49% for the first, -0.61% for the second.

First: Cc1ccc(C(C)C)cc2c(C)ccc1-2
Second: O=C(O)CN1C(=O)c2cccc3cccc(c23)C1=O
The “activity change, negative = inhibition” value of the first is higher: -2.05% for the first, -10.2% for the second.

Going from `CC1(C)[C@@H]2CC[C@@]1(C)C(=O)C2` to `CN1CCCCC1CCN1c2ccccc2Sc2ccc(S(C)=O)cc21` (centres undefined), the “activity change, negative = inhibition” value falls from 5.21% to -5.55%.

Compared with `CN(C)CCN(Cc1ccccc1)c1ccccn1`, `CC(O)CN(CCN(CC(C)O)CC(C)O)CC(C)O` (centres undefined) is higher in “activity change, negative = inhibition” value: 0.193% for the first, 1.17% for the second.

Work on `NCCNCCNCCNCCN` yielded an activity change, negative = inhibition of 0.364% [at 9.18 µM].

For `Cc1cc2nc3c(=O)[nH]c(=O)nc-3n(C[C@H](O)[C@H](O)[C@H](O)CO)c2cc1C`, the “activity change, negative = inhibition” value was 5.26% [at 19 µM].
